Measured values from PubChem BioAssay (Tox21).
Records with an inconclusive call do not appear. Active and inactive are the calls of the source. Unless noted, the call rests on the fitted dose curve; in most records, active means well fitted curve in the direction sought with a large enough effect in the repeat runs; inconclusive means weak or mixed curves; inactive means no such curve, though single readings can be large; an effect the other way counts as inactive or inconclusive.

Assays:
[1] = qHTS assay for small molecule agonists of the p53 signaling pathway (AID 651631; calls by dose curve; further: nearly all actives have a fitted effect of over 15% in size)
Summary of the method: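 Readout was fluorescence from the LiveBLAzer FRET substrate, applied for 2 h at room temperature after 16 h compound exposure at 37 °C. Cells were the p53RE-bla HCT-116 line, with beta-lactamase driven by p53 response elements.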

[2] = qHTS assay for small molecules that induce genotoxicity in human embryonic kidney cells expressing luciferase-tagged ATAD5 (AID 651632); further: nearly all actives have a fitted effect of over 15% in size
Summary of the method: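 DMSO vehicle served as the control. HEK293T reporter cells, 16 hr at 37C, then 30 min Amplite at room temperature; ATAD5 induction is measured as luciferase activity.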

[3] = qHTS assay for small molecule agonists of the p53 signaling pathway - cell viability (AID 651633; calls by dose curve; further: series mostly up to about 83 µM; nearly all actives have a fitted effect of over 30% in size)
Summary of the method: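 p53RE-bla cells were treated with compound for 16 hours at 37 C. Cytotoxicity was then measured as CellTiter-Glo luminescence after 30 min at room temperature.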

[4] = qHTS assay for small molecules that induce genotoxicity in human embryonic kidney cells expressing luciferase-tagged ATAD5 - cell viability (AID 651634; calls by dose curve; further: nearly all actives have a fitted effect of over 25% in size)
Summary of the method: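 Here HEK293T cells with the ATAD5 luciferase reporter are incubated with test compounds for 15.5 hr, and cytotoxicity is then gauged by measuring protease activity in live cells using fluorescence.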

[5] = qHTS assay to test for compound auto fluorescence at 590 nm (red) in HepG2 cells (AID 720674)
Summary of the method: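 Fluorescence at 590 nm emission following 540 nm excitation was recorded from HepG2 wells one hour after compound transfer, with DMSO-only wells as vehicle and Rose Bengal sodium equivalency as the scale.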

[6] = qHTS assay to test for compound auto fluorescence at 535 nm (green) in HepG2 cells (AID 720675)
[7] = qHTS assay to test for compound auto fluorescence at 460 nm (blue) in HEK293 cells (AID 720678)
Summary of the method: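 Blue-channel (Ex/Em 405/460 nm) intensity measured in HEK293 cultures after overnight compound exposure at 37C; signal expressed relative to triamterene. Cells plated 2,000 per well in 10% dialyzed FBS medium and allowed 4-5 hr to attach.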

[8] = qHTS assay to test for compound auto fluorescence at 590 nm (red) in HEK293 cells (AID 720679)
Summary of the method: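 Red-channel autofluorescence (Ex/Em 540/590 nm; Rose Bengal sodium reference) was measured after overnight 37C, 5% CO2 exposure of attached HEK293 cells, 2,000 per well in medium with 10% dialyzed FBS.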

[9] = qHTS assay to test for compound auto fluorescence at 535 nm (green) in HEK293 cells (AID 720680)
[10] = qHTS assay to test for compound auto fluorescence at 460 nm (blue) in HEK293 cell free culture (AID 720681)
Summary of the method: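 Compounds were added to cell-free DMEM with 10% FBS and fluorescence read directly. The blue channel used 405 nm excitation and 460 nm emission, with triamterene as the reference fluorophore.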

[11] = qHTS assay to test for compound auto fluorescence at 535 nm (green) in HEK293 cell free culture (AID 720682)
Summary of the method: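 Compounds were pin-transferred into cell-free DMEM with 10% FBS, and green fluorescence was read at excitation 485 nm and emission 535 nm. Intensities were expressed as fluorescein-equivalent values.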

[12] = qHTS assay to test for compound auto fluorescence at 590 nm (red) in HEK293 cell free culture (AID 720683)
Summary of the method: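 Cell-free wells of DMEM with 10% FBS received compound, and intrinsic fluorescence was read at excitation/emission 540/590 nm. Values expressed as equivalence to Rose Bengal sodium.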

[13] = qHTS assay to test for compound auto fluorescence at 590 nm (red) in HepG2 cell free culture (AID 720684)
Summary of the method: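 Auto fluorescence equivalency versus Rose Bengal sodium, red channel Ex/Em 540/590 nm; compounds in cell-free MEM/10% FBS; DMSO vehicle control.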

[14] = qHTS assay to test for compound auto fluorescence at 460 nm (blue) in HepG2 cell free culture (AID 720685)
Summary of the method: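 Cell-free plates of MEM plus 10% FBS received 23 nL compound or DMSO vehicle; blue-channel (405/460 nm) intensity scored against triamterene as reference fluorophore.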

[15] = qHTS assay to test for compound auto fluorescence at 535 nm (green) in HepG2 cell free culture (AID 720686)
[16] = qHTS assay to test for compound auto fluorescence at 460 nm (blue) in HepG2 cells (AID 720687)
Summary of the method: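 HepG2 cells in MEM with 10% FBS, attached overnight at 37 C, were exposed to compound or DMSO for 1 hr at 37 C, 5% CO2. Blue fluorescence was read at 405/460 nm, with triamterene as reference fluorophore.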

[17] = target: Glucocorticoid receptor (Homo sapiens) (UniProt P04150); experiment: qHTS assay to identify small molecule agonists of the glucocorticoid receptor (GR) signaling pathway (AID 720691; active means well fitted activation curve with a large enough effect in the signal ratio in the repeat runs, not every such curve was filed as active; the % refers to the signal ratio)
Chain of Glucocorticoid receptor (Homo sapiens) (P04150 whole entry, looked up): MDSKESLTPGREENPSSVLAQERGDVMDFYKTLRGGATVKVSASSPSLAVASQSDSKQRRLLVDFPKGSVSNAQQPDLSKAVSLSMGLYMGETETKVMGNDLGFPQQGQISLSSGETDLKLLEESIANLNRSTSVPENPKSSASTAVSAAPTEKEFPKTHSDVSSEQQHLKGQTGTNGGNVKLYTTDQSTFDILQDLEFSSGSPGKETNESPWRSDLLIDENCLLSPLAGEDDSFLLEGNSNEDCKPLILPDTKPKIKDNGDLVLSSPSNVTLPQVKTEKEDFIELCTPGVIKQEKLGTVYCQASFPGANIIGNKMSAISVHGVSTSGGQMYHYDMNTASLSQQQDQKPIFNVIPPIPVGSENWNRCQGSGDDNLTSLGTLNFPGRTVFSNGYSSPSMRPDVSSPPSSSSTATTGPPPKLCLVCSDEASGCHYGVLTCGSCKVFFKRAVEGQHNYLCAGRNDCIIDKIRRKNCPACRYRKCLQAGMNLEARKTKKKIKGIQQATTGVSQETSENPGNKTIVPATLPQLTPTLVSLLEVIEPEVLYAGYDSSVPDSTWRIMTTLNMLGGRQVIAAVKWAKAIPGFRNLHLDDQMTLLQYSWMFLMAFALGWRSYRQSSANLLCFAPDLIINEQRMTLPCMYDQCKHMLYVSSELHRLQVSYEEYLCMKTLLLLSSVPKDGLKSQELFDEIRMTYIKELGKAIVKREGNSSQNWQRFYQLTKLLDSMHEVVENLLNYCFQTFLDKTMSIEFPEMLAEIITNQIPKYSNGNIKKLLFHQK
Summary of the method: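 Compounds in DMSO, alongside positive controls, were added to GR-bla HeLa reporter cells and incubated 18 h at 37 C; GRE-driven beta-lactamase was detected by fluorescence after 2 h with FRET substrate at room temperature.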

[18] = qHTS assay for small molecule disruptors of the mitochondrial membrane potential (AID 720635); further: potency means the concentration at half of the fitted maximal effect
Summary of the method: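 HepG2 cells exposed to compound 1 hr at 37C, then Mito-MPS dye 30 min. Ratio read of aggregate (540/590 nm) versus monomer (490/535 nm) fluorescence.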

[19] = target: Glucocorticoid receptor (Homo sapiens) (UniProt P04150); experiment: qHTS assay to identify small molecule antagonists of the glucocorticoid receptor (GR) signaling pathway (AID 720692; active means well fitted inhibition curve with a large enough effect in the signal ratio in the repeat runs, not every such curve was filed as active; the % refers to the signal ratio)
Summary of the method: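 In a 1536-well cell format, compounds were added 4 h after seeding GR-bla HeLa cells, together with dexamethasone at 5 nM final; reporter activity was measured by FRET-substrate fluorescence following 18 h at 37 C.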

[20] = qHTS assay for small molecule disruptors of the mitochondrial membrane potential - cell viability (AID 720634; calls by dose curve;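 further: human HepG2 liver cancer cells; series mostly up to about 83 µM; nearly all actives have a fitted effect of over 20% in size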)
Summary of the method: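 Viability of HepG2 cells is scored from ATP content by luminescence; cells are exposed to compound for 1 hr at 37 C and 5% CO2, then dosed with m-MPI dye before the CellTiter-Glo reagent.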
On the % scale 0 is the no-effect control and ±100 the full control effect.

C[C@H](CN1CCOCC1)C(C(=O)N1CCCC1)(c1ccccc1)c1ccccc1
inactive: Potency [1] | outcome [2] | Potency [3] | Potency [4] | outcome [5] | outcome [6] | outcome [7] | outcome [8] | outcome [9] | outcome [10] | outcome [11] | outcome [12] | outcome [13] | outcome [14] | outcome [15] | outcome [16] | Potency [17]

CCCCCCC(=O)CCCCCC/C=C/C[C@@H](O)[C@H](O)[C@@](N)(CO)C(=O)O
inactive: Potency [1] | outcome [2] | Potency [3] | Potency [4] | Potency [18] | outcome [5] | outcome [6] | outcome [7] | outcome [8] | outcome [9] | outcome [10] | outcome [11] | outcome [12] | outcome [13] | outcome [14] | outcome [15] | outcome [16] | Potency [17] | Potency [19]

CCCOC(=O)Cc1ccc(OCC(=O)N(CC)CC)c(OC)c1
inactive: Potency [1] | outcome [2] | Potency [3] | Potency [4] | Potency [18] | outcome [5] | outcome [7] | outcome [8] | outcome [9] | outcome [10] | outcome [11] | outcome [12] | outcome [13] | outcome [15] | outcome [16]

ClCCCCl
inactive: Potency [1] | outcome [2] | Potency [3] | Potency [4] | Potency [20] | outcome [5] | outcome [7] | outcome [8] | outcome [9] | outcome [10] | outcome [11] | outcome [12] | outcome [13] | outcome [14] | outcome [15] | outcome [16] | Potency [17]

COc1cccc(C=O)c1
inactive: Potency [1] | outcome [2] | Potency [3] | Potency [4] | outcome [5] | outcome [6] | outcome [7] | outcome [8] | outcome [9] | outcome [10] | outcome [11] | outcome [12] | outcome [13] | outcome [14] | outcome [15] | outcome [16] | Potency [17] | Potency [19]

CC(C)(O)C(Cl)(Cl)Cl
inactive: Potency [1] | outcome [2] | Potency [3] | Potency [4] | Potency [20] | outcome [5] | outcome [8] | outcome [9] | outcome [10] | outcome [11] | outcome [12] | outcome [13] | outcome [14] | outcome [15] | outcome [16] | Potency [17]

BrCc1ccc(Br)cc1
inactive: Potency [1] | outcome [2] | Potency [3] | Potency [4] | Potency [18] | outcome [5] | outcome [6] | outcome [7] | outcome [8] | outcome [9] | outcome [10] | outcome [11] | outcome [12] | outcome [13] | outcome [15] | outcome [16]

C=CC=O
inactive: Potency [1] | outcome [2] | Potency [3] | Potency [4] | outcome [5] | outcome [6] | outcome [7] | outcome [8] | outcome [9] | outcome [10] | outcome [11] | outcome [12] | outcome [13] | outcome [14] | outcome [15] | outcome [16] | Potency [17] | Potency [19]

Oc1ccc2c3c1O[C@H]1[C@@H](O)C=C[C@H]4[C@@H](C2)NCC[C@@]341
inactive: Potency [1] | outcome [2] | Potency [3] | Potency [4] | outcome [5] | outcome [6] | outcome [7] | outcome [8] | outcome [9] | outcome [10] | outcome [11] | outcome [12] | outcome [13] | outcome [15] | outcome [16]

Brc1c(Br)c(Br)c(Br)c(Br)c1Br
inactive: activation [1] -6.36% [at 8.3 µM] | activation [2] 2.71% [at 8.08 µM] | activity change, negative = cytotoxicity [3] 9.67% [at 8.08 µM] | activity, negative = cytotoxicity [4] 13.6% [at 8.08 µM] | activity change, negative = cytotoxicity [20] 4.11% [at 8.08 µM] | fluorescence, relative to Rose Bengal [5] 0.167% [at 3.72 µM] | fluorescence, % of triamterene [7] 0.185% [at 3.72 µM] | fluorescence, % of fluorescent control [8] -0.438% [at 3.72 µM] | fluorescence, % of fluorescein [9] -0.0363% [at 3.72 µM] | activity change [11] 0.039% [at 3.72 µM] | fluorescence, % of fluorescent control [12] -0.398% [at 3.72 µM] | fluorescence, % of Rose Bengal [13] 0.0791% [at 3.72 µM] | fluorescence, % of fluorescent control [14] 0.0001% [at 3.72 µM] | fluorescence, % of fluorescein control [15] 0.0083% [at 3.72 µM] | fluorescence, % of fluorescent control [16] 0.182% [at 3.72 µM] | activation [17] 0.883% [at 6.9 µM] | activity change, negative = inhibition [19] 4.46% [at 7.04 µM]

C=CCc1cc(OC)c2c(c1)OCO2
inactive: Potency [1] | outcome [2] | Potency [3] | Potency [4] | Potency [18] | outcome [5] | outcome [6] | outcome [7] | outcome [8] | outcome [9] | outcome [10] | outcome [12] | outcome [13] | outcome [14] | outcome [15] | outcome [16] | Potency [17]

N[C@@H]1C[C@H]1c1ccccc1
inactive: Potency [1] | outcome [2] | Potency [3] | Potency [4] | Potency [20] | outcome [5] | outcome [6] | outcome [8] | outcome [9] | outcome [10] | outcome [12] | outcome [13] | outcome [14] | outcome [15] | outcome [16]

CCOC(=O)Nc1cccc(OC(=O)Nc2ccccc2)c1
inactive: Potency [1] | outcome [2] | Potency [3] | Potency [4] | outcome [5] | outcome [6] | outcome [7] | outcome [8] | outcome [9] | outcome [10] | outcome [11] | outcome [12] | outcome [13] | outcome [14] | outcome [15] | outcome [16] | Potency [17] | Potency [19]
active: Potency [18] 9.69 µM

CCCN1CCC[C@@H]2Cc3[nH]ncc3C[C@H]21
inactive: outcome [2] | Potency [3] | Potency [4] | Potency [20] | outcome [5] | outcome [6] | outcome [7] | outcome [8] | outcome [9] | outcome [10] | outcome [11] | outcome [12] | outcome [13] | outcome [14] | outcome [15] | outcome [16] | Potency [17] | Potency [19]
